The text below walks through data of PubChem BioAssay (NCI).

A short description of assay [1]: NCI Yeast Anticancer Drug Screen. Data for the rad50 strain (AID 155).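 Note: 0% = growth of vehicle-only cultures of the same strain.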 The following applies: S. cerevisiae rad50 strain growth inhibition; at 50.0 µM; active compounds read high. The essentials:
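Vehicle-treated cultures provide the reference for the growth inhibition reported for compound-exposed, repair-deficient yeast.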

A short description of assay [2]: NCI Yeast Anticancer Drug Screen. Data for the mec2-1 strain (AID 157). The following applies: S. cerevisiae mec2-1 strain, at 50.0 µM, active compounds read high. The gist of the method: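 Using mec2-1 yeast: add compound, measure growth, express inhibition versus vehicle-treated cultures.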
Assay [3] in a line: NCI Yeast Anticancer Drug Screen. Data for the sgs1 mgt1 strain (AID 161).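 Note: 0% = growth of cultures given vehicle only.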 The following applies: S. cerevisiae sgs1 mgt1 strain, at 50.0 µM, active compounds read high. The gist of the method: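 Yeast cells carrying a defined DNA-repair defect were exposed to test compounds. Growth inhibition was measured relative to vehicle-treated controls.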
A short description of assay [4]: NCI Yeast Anticancer Drug Screen. Data for the cln2 rad14 strain (AID 165).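 Note: 0% = growth equal to vehicle treated cultures.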 To be noted: S. cerevisiae cln2 rad14 strain, at 50.0 µM, active compounds read high. The essentials:
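Yeast strain cln2 rad14, bearing defects in cell cycle control and DNA repair, serves as the test system; values reflect growth inhibition compared with vehicle.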

Assay [5] is described as follows: NCI Yeast Anticancer Drug Screen. Data for the bub3 strain (AID 167). To be noted: S. cerevisiae bub3 mutant strain, at 50.0 µM, active compounds read high. The gist of the method: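 Mutant yeast screening strain plus compound; vehicle-treated cultures serve as the 0% inhibition reference.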
Assay [6] is described as follows: NCI Yeast Anticancer Drug Screen. Data for the mlh1 rad18 strain (AID 175). To be noted: S. cerevisiae mlh1 rad18 strain growth inhibition; at 50.0 µM; active compounds read high. The essentials:
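Steps: expose repair-defective yeast to compound; measure growth; express inhibition against vehicle-treated controls.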

Compounds without any hit were thinned out: in the full panel of roughly 79,000, 15% have a hit. A number with no mark means an inactive call. The source made the active and inactive calls. Cut-off read from the data, not from the text of the source: active = growth inhibition above about 70%; inactive = the rest.

For the molecule `COc1cc(-c2ccc(NC(=O)CC(C)=O)c(OC)c2)ccc1NC(=O)CC(C)=O`, the growth inhibition was -17.8% in assay [1]; -26.6% in assay [2]; -3.35% in assay [3]; -5.3% in assay [4]; 5.95% in assay [5]; -14% in assay [6].
As for `CC(C)N1CC(=O)N2CSCC2C1=O` (centres undefined), the growth inhibition was 14.1% in assay [1]; 8.3% in assay [2]; 9.8% in assay [3]; -6.85% in assay [4]; 13.1% in assay [5]; 3.25% in assay [6].
On to `N#C/C(=C\c1ccc(C#N)cc1)C(=O)c1ccccc1`, for which the growth inhibition was 10.5% in assay [1]; 0.95% in assay [2]; 16.4% in assay [3]; 19% in assay [4]; 9.95% in assay [5]; 18.9% in assay [6].
As to `N#Cc1ccc2nc[nH]c2c1`, the growth inhibition was 18.7% in assay [1]; -6.75% in assay [2]; -13% in assay [3]; 19.4% in assay [4]; -15.4% in assay [5]; 17.9% in assay [6].
Turning to `O=C(NCc1ccco1)Nc1cccc2c(NC(=O)NCc3ccco3)cccc12`, the growth inhibition in assay [1] was 2.15%; in assay [2], -13.5%; in assay [3], 2.6%; in assay [4] it was 25.8%; in assay [5], 2.05%; in assay [6], 4.85%.
For `O=Cc1ccc(F)cc1`, the growth inhibition was -7.9% in assay [1]; -23.6% in assay [2]; -4.1% in assay [3]; -13.1% in assay [4]; -10.6% in assay [5]; -17.4% in assay [6].
For `NNC(=O)CCCCl`, the growth inhibition in assay [1] is -10.5%; in assay [2] it was -15.7%; in assay [3], -11.5%; in assay [4], 2.75%; in assay [5], -21.3%; in assay [6] it was -0.2%.
As for `CC(=O)N(C(C)=O)c1ccc(C)cc1`, the growth inhibition in assay [1] is -13.7%; in assay [2] it was -18.9%; in assay [3] it was -14.7%; in assay [4], -9.75%; in assay [5], -11.2%; in assay [6] it was -13.9%.
Consider `CCOC(=O)c1cc(C)[nH]c(=O)c1C#N`, for which the growth inhibition in assay [1] was -12.2%; in assay [2], -3.1%; in assay [3], -5.1%; in assay [4] it was -5.1%; in assay [5] it was 4.55%; in assay [6], 2.65%.
Take `O=[N+]([O-])c1ccc(-c2nc(N(CCO)CCO)c3ccccc3n2)o1`: the growth inhibition in assay [1] was 41.8%; in assay [2] it was 69.8%; in assay [3], 88.8% (active); in assay [4], 72.5% (active); in assay [5] it was 25.1%; in assay [6] it was 66.8%.
Consider `CCNc1ccc2ccccc2c1N=Nc1ccc(N=Nc2ccccc2)cc1`, for which the growth inhibition in assay [1] is -12.4%; in assay [2], -30%; in assay [3], 11.5%; in assay [4], 9.75%; in assay [5], -12.7%; in assay [6] it was -8.55%.
In the case of `CCOP(=O)(OCC)/C(=C\N1C(=O)CC(=O)NC1=S)C(=O)OC`, the growth inhibition was -29.9% in assay [1]; -31.4% in assay [2]; -18.9% in assay [3]; 7.6% in assay [4]; -6.45% in assay [5]; -5.55% in assay [6].
As to `C1=NCCc2ccccc21`, the growth inhibition in assay [1] is 0.55%; in assay [2], 3%; in assay [3], -8.25%; in assay [4], -19.9%; in assay [5], 2.05%; in assay [6] it was 15.2%.
With `CC(=O)NC(CCc1ccc(Cl)c(Cl)c1)c1cccc(O)c(=O)c1` (centres undefined), the growth inhibition in assay [1] is 88.9% (active); in assay [2] it was 92% (active); in assay [3], 86% (active); in assay [4], 63.7%; in assay [6], 88.9% (active).
`C=CCOc1ccc(Cl)cc1Cl`: the growth inhibition is 1.65% in assay [1]; -4.4% in assay [2]; -0.45% in assay [3]; 4.6% in assay [4]; -1.75% in assay [6].
In the same order, the values of `O=S(=O)(O)c1ccc(O)c(C2CCCCC2)c1` are -7.1%, -8.4%, -21.1%, -23.2% and 31.4%.
As for `C(=C\c1ccncc1)/c1ccncc1`, the growth inhibition in assay [1] is 27.9%; in assay [2] it was -7.2%; in assay [3], 6.45%; in assay [4], -0.55%; in assay [6] it was 23.6%.
For `CN1CCCN(C(c2ccccc2)c2ccc(Cl)cc2)CC1` (centres undefined), the growth inhibition in assay [1] was 3.9%; in assay [2], -16.9%; in assay [3] it was 1.95%; in assay [4], 19.9%; in assay [6], 10.5%.
Take `CS(=O)CC(=N\O)/C(CS(C)=O)=N\O` (centres undefined): the growth inhibition is 9.7% in assay [1]; -4.45% in assay [2]; 4.5% in assay [3]; -8.85% in assay [4]; -2.8% in assay [5]; 9.2% in assay [6].
With `CC(C)(C)CC1(C)NC(=O)NC1=O` (centres undefined), the growth inhibition in assay [1] is -7.3%; in assay [2], 8.25%; in assay [3] it was 13.1%; in assay [4] it was -58.2%; in assay [6], 8.45%.
On to `COc1cccc2c1Cc1ccccc1-2`, for which the growth inhibition in assay [1] was 50.3%; in assay [2], -3.6%; in assay [3], 13.3%; in assay [4], 12.8%; in assay [6], 24.4%.
In the same order, the values of `Nc1cc(F)ccc1[N+](=O)[O-]` are -13.2%, -0.1%, -18.1%, -26.2% and -5%.
